DUSP1 inh: inhibitors of human MKP-1 phosphatase; P28562; recombinant MKP-1, OMFP hydrolysis fluorescence; inhibition, %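 (compounds tested at a single concentration somewhere between 10 and 100 µM)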; 65,000 tested, 0.15% active; AID 374;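 active means inhibition above about 50%, limit read from the data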
Hsp90 inh: displaces geldanamycin probe from tumor Hsp90 | P07900 | NCI-N417 lysate Hsp90, Cy3B-geldanamycin FP displacement | inhibition, % at 30 µM | 64,000 tested, 0.35% active | AID 429;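 active means inhibition above 50%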
Cdc25B inh: inhibitors of human Cdc25B phosphatase | P30305 | recombinant Cdc25B, OMFP fluorescence Ex485/Em525 | inhibition, %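 (compounds tested at 10 µM final in the well)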 | 65,000 tested, 0.1% active | AID 368; in the data active means inhibition above about 50%
Target sequence (P30305 whole entry, looked up): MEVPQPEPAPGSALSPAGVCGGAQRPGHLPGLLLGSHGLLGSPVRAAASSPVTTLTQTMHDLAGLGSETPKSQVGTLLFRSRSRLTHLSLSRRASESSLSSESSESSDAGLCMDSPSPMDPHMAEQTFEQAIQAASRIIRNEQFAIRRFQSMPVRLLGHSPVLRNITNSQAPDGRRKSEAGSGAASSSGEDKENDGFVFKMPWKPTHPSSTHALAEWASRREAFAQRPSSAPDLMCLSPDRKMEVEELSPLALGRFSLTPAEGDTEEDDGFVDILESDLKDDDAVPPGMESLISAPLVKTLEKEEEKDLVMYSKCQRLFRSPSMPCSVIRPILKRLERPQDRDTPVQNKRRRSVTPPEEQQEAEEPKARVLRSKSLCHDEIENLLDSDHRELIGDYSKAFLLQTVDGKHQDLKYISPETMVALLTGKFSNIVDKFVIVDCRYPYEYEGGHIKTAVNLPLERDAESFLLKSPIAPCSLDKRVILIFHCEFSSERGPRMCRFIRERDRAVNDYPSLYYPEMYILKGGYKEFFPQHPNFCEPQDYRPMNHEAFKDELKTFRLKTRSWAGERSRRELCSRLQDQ
M1 agonist: M1 muscarinic receptor agonism; B-score at 10 µM; CHO-M1 cells, Fluo-4 calcium fluorescence, agonist mode; hits give high values; 64,000 tested, 3% active;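 active means fluorescence rise, raw or as B-score row- and column-corrected plate score, outside the 99.7% band of its plate's samples, either direction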
MMP-13 inhibitor: blocks human MMP13 activity; 65,000 tested, 0.07% active; inhibition, % at 4 µM; MMP-13 fTHP FRET cleavage, Mca fluorescence; P45452;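 active means inhibition above the mean of compound-free control plate wells plus 3 SD, cut at about 14% in these data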
M1 antag: M1 muscarinic receptor (rat) antagonism | P08482 | CHO-M1 cells, Fluo-4 calcium, ACh EC80 antagonist mode; hits give low values | B-score at 10 µM | 64,000 tested, 3.4% active | AID 628;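 active means calcium fluorescence response, raw or row-and-column corrected B-score, differing from the plate sample mean either way at a set confidence level, mostly lower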
M1 antag confirm: confirmation of rat M1 muscarinic receptor antagonists; shares compounds with M1 antag; CHO-M1 cells, Fluo-4 calcium, ACh EC80 antagonism; hits give low values; calcium response (max-min fluorescence) at 10 µM; 1,700 tested, 43% active; AID 677;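 active means calcium response below the same-plate mean of wells given acetylcholine alone at its 80%-effect dose, minus 3 SD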
mGluR4 antag: acts on human mGluR4 in M1 antagonist selectivity test | 1,700 tested, 0.9% active | fluorescence response (max-min) at 10 µM | AID 678 | CHO-mGluR4 calcium flux, Fluo-4 fluorescence, glutamate EC80; hits give low values | shares compounds with M1 antag;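 active means fluorescence response below the plate's average for near-maximal glutamate wells, less 3 SD of those wells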;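 further: raw unnormalized fluorescence span taken in the window right after glutamate addition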
Each line names hits and unclear results; the compound was inactive in the other large screens (follow-up assays come after a bar, where shown). Hits are enriched below; roughly 6.1% of the tested compounds scored in any of these assays.

CC(C)(C)NC(=O)Cn1c(=O)oc2cc(S(=O)(=O)N3CCc4ccccc43)ccc21	M1 antag -2.4 | M1 antag confirm inactive | mGluR4 antag inactive
Brc1ccc(-c2cnc3n2CCCC3)cc1	M1 antag -3 | M1 antag confirm 288 | mGluR4 antag inactive
Cc1ccc(S(=O)(=O)Nc2nsc(N)n2)cc1	M1 antag -2.9 | M1 antag confirm inactive | mGluR4 antag inactive
CN1CCc2c(c3c(n2C)CCN(C)[C@@H]3c2cccnc2)[C@H]1c1cccnc1	M1 antag -3.1 | M1 antag confirm inactive | mGluR4 antag inactive
CCOc1ccc(-c2cc(C(=O)N3CCN(C)CC3)c3ccccc3n2)cc1	none
CCOC(=O)c1sc(NC(=O)C2CCCO2)c(C(=O)OC)c1C (configuration not stated)	none
Oc1cccc(Nc2nc(NCC3CCCO3)c3ccccc3n2)c1 (configuration not stated)	M1 antag -3.9 | M1 antag confirm 357 | mGluR4 antag inactive
CCOC(=O)C(C(=O)Nc1nccs1)C1CCCCC1 (configuration not stated)	none
COc1cccc(OC)c1C(=O)N1CCN(Cc2ccccc2C(F)(F)F)CC1	M1 antag -3 | M1 antag confirm inactive | mGluR4 antag inactive
Cc1ccc(C)c(Cn2nnc3c(=O)[nH]c(C(=O)NCc4ccco4)nc32)c1	M1 antag -2.4 | M1 antag confirm inactive | mGluR4 antag inactive
COCCN(C(=O)Nc1ccccc1)c1ccccc1C	none
O=C(Nc1ccc(Br)c(Cl)c1)C1CC1	M1 antag -6.2 | M1 antag confirm inactive | mGluR4 antag inactive
O=C(CC1SC(N2CCCCC2)=NC1=O)Nc1cccc(C(=O)O)c1 (configuration not stated)	none
CCOc1ccc(-n2c(Cc3ccccc3)nnc2SCc2c(C)noc2C)cc1	none
COc1ccc(-c2nn(-c3ccccc3)cc2C(=O)O)cc1	none
Cc1cccc(C2Nc3ccccc3C(=O)N2CCc2ccccc2)n1 (configuration not stated)	M1 antag -11 | M1 antag confirm inactive | mGluR4 antag inactive
CCCn1c(=NC(=O)c2ccc3c(c2)OCO3)c(C#N)cc2c(=O)n3cccc(C)c3nc21	none
Cc1ccc(S(=O)(=O)NC(CC(=O)N2CCc3ccccc32)c2ccco2)cc1 (configuration not stated)	M1 antag -4.4 | M1 antag confirm inactive | mGluR4 antag inactive
Cc1cc(C(=O)Nc2nc3c(s2)CCCC3)no1	none
CCOC(=O)c1nnc2cc(-c3ccccc3)nn2c1C	M1 antag -2.6 | M1 antag confirm inactive | mGluR4 antag inactive
CC1CCc2nn(CC(=O)NC3CCCC(C)C3C)cc2C1 (configuration not stated)	none
COc1ccccc1N1CCN(CCCC(=O)c2ccc(F)cc2)CC1	M1 antag -2 | M1 antag confirm 266 | mGluR4 antag inactive
CCOC(=O)Cc1nc2ccccc2[nH]1	M1 antag -4.1 | M1 antag confirm inactive | mGluR4 antag inactive
Cc1cccc(Cn2c(SCC(=O)Nc3ccccc3)nc3c2c(=O)[nH]c(=O)n3C)c1	none
N#CC1=C2SCN(c3ccccc3)CN2C(=O)CC1c1cccs1 (configuration not stated)	M1 antag -3.6 | M1 antag confirm inactive | mGluR4 antag inactive
O=C(CC(Sc1ccccc1)c1cccs1)c1ccco1 (configuration not stated)	none
Cc1ccc(S(=O)(=O)NC2=NCN(C3CCN(Cc4ccccc4)CC3)CN2)cc1	M1 antag -3.2 | M1 antag confirm inactive | mGluR4 antag inactive
CCOC(=O)N1CCC(NC(=O)c2sc3nc4n(c(=O)c3c2C)CCCC4)CC1	M1 antag -2.6 | M1 antag confirm inactive | mGluR4 antag inactive
COc1ccc(C2NC(C(=O)O)CS2)cc1COCC(F)(F)F (configuration not stated)	none
O=C1CCCc2[nH]nc(-c3cccnc3)c21	none
COc1ccc(C(=O)N2CCN(c3ccc(C)cc3C)CC2)cc1OC	none
Cc1onc(-c2c(F)cccc2Cl)c1C(=O)N1CCc2ccccc2C1	M1 antag -3.2 | M1 antag confirm inactive | mGluR4 antag inactive
CCOC(=O)c1cc(C)n(CCCN2CCOCC2)c1C	M1 antag -1 | M1 antag confirm 403 | mGluR4 antag inactive
COc1ccc(-c2onc(C)c2-c2ccccc2)c(O)c1	none
CCOC(=O)c1cc(C)n(Cc2ccccc2)c1C	none
Fc1ccc2nc3n(c2c1F)CCCCCC3	none
CC1CCN(c2nc3c(c(=O)[nH]c(=O)n3C)n2Cc2ccccc2)CC1	none
CCOC(=O)Cn1c(=O)oc2cc(S(=O)(=O)NCCc3ccc(OCC)c(OCC)c3)ccc21	M1 antag -2.3 | M1 antag confirm inactive | mGluR4 antag inactive
O=C(Cn1ncc2ccccc21)N1CCc2ccccc21	M1 antag -2.3 | M1 antag confirm inactive | mGluR4 antag inactive
Cn1c(CCN2CCCCC2)nc2cc(NS(=O)(=O)c3ccccc3)ccc21	M1 antag -5.2 | M1 antag confirm 448 | mGluR4 antag inactive
CCn1c(=O)cc(OCC(=O)N(C)c2ccccc2F)c2ccccc21	none
CCc1nnc(NC(=O)CSc2nnc(Cc3cccn3C)n2CCOC)s1	none
CC(C)n1cc(/C=C(\C#N)S(=O)(=O)c2ccccc2)c2ccccc21	none
COc1ccc(S(=O)(=O)N(CC(=O)O)Cc2ccccc2)cc1OC	M1 antag -18 | M1 antag confirm inactive | mGluR4 antag inactive
O=C(OCCCN1CCCC1)C1(c2ccccc2)CCCC1	M1 antag -18 | M1 antag confirm 27 | mGluR4 antag inactive
CCn1c(=O)cc(OCC(=O)O)c2ccccc21	none
Cc1ccc(S(=O)(=O)N2CCC(C(=O)NCCN3CCCCCC3)CC2)cc1	M1 antag -3.5 | M1 antag confirm 527 | mGluR4 antag inactive
Cn1c(CCN2CCCCC2)nc2cc(NC(=O)Nc3ccccc3)ccc21	M1 antag -4.4 | M1 antag confirm 194 | mGluR4 antag inactive
OC(COCc1ccco1)CN1CCN(C(c2ccccc2)c2ccccc2)CC1 (configuration not stated)	M1 antag -17 | M1 antag confirm 123 | mGluR4 antag inactive
COc1ccc(N2CCN(C(=O)CSc3nnc(Cn4nnc5ccccc54)n3C)CC2)cc1	none
COc1ccc(NC(=O)C2=C(C)C(=O)OC23CCC(C)CC3)c(OC)c1 (configuration not stated)	none
CC(C)CCn1c(NCCN(C)C)nc2c1c(=O)[nH]c(=O)n2C	M1 antag -4 | M1 antag confirm inactive | mGluR4 antag inactive
COc1ccc(OC)c(NC2c3ccccc3C(=O)N2c2cccnc2)c1 (configuration not stated)	none

Source: PubChem (several laboratories)
